Reference: PubChem BioAssay
Calls of active or inactive are those of the source. Unless noted, the rule behind the calls is not given here.

How the values were obtained:
[1] = HepG2 liver cancer cell viability effects, profiling panel, resazurin fluorescence, 24 h, PK04 Diversity Set (AID 1172); details: higher = more signal
[2] = basal S. cerevisiae growth modulation, no modifier, primary screen, OD600, strain BY4716, 24 h, basal condition (AID 1173); details: OD600, 24 h, higher = more signal, called active from +8 up or from −8 down
[3] = MM1S myeloma cell viability, profiling panel, resazurin fluorescence, basal, 24 h, PK04 Diversity Set (AID 1174); details: higher = more signal, called active from +8 up or from −8 down;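 note: MM1S multiple myeloma cell line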
[4] = molecular target: Dihydroorotate dehydrogenase (quinone), mitochondrial (Plasmodium falciparum (isolate 3D7)) (UniProt Q08210); assay: PfDHODH enzyme inhibitors, primary screen, biochemical, C-terminal His tag, absorbance 600 nm (AID 1175); details: DCIP absorbance 600 nm, higher = more signal, called active from +8 up or from −8 down;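 note: recombinant parasite enzyme with a five histidine tag at its C terminus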
Sequence of Dihydroorotate dehydrogenase (quinone), mitochondrial (Plasmodium falciparum (isolate 3D7)) (Q08210 whole entry, looked up): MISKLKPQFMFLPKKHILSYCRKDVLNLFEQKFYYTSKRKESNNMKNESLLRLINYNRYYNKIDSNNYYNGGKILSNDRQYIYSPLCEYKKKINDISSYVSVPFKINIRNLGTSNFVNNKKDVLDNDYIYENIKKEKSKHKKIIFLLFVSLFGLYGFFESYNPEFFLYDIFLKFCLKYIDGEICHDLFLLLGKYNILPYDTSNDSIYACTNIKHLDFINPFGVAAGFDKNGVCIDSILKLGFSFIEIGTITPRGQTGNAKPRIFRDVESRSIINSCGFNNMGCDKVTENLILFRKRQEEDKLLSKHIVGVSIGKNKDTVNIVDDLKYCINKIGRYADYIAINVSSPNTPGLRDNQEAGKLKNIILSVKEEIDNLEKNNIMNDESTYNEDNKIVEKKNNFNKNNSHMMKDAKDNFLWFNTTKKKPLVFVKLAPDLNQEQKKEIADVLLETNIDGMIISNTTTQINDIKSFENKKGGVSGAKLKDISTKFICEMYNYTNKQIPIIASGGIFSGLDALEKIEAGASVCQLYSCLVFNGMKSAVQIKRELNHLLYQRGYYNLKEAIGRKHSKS

[5] = P. aeruginosa biofilm formation inhibitors, primary screen, strain PAO1, LB-PBS medium, absorbance 600 nm (AID 1176); details: P. aeruginosa PAO1 growth/biofilm, A600, 12 h; higher = more signal
[6] = S. cerevisiae RM11-1a growth modifiers, primary screen, strain RM11-1a, OD600, basal, 24 h (AID 1177); details: OD600, 24 h, higher = more signal, called active from +8 up or from −8 down;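 note: cultures grown under basal conditions with no added stressor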
[7] = E. coli acrAB mutant growth effects, primary screen, E. coli filamentation inducers, strain DRC39, OD650, 24 h (AID 1178); details: higher = more signal, called active from +8 up or from −8 down;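 note: growth measured as culture turbidity by optical density at 650 nm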
[8] = E. coli acrAB mutant growth effects, primary screen, E. coli filamentation inducers, strain DRC39, OD650, 48 h (AID 1179);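 note: screen aims at cell division blockers that make cells filament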; details: E. coli DRC39 delta-acrAB growth, higher = more signal, called active from +8 up or from −8 down
[9] = RPMI8226 myeloma cell viability, profiling panel, resazurin fluorescence, basal, 24 h, PK04 Diversity Set (AID 1180); details: higher = more signal;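 note: RPMI8826 multiple myeloma cell line at 5000 cells per well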
[10] = molecular target: E3 ubiquitin-protein ligase XIAP (Homo sapiens) (UniProt P98170); assay: XIAP binders, primary screen, biophysical, small-molecule microarray, fluorescence 635 nm (AID 1181); details: small-molecule microarray binding, higher = more signal;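 note: score merges 667 nm emission and signal to noise over triplicate slides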
Sequence of E3 ubiquitin-protein ligase XIAP (Homo sapiens) (P98170 whole entry, looked up): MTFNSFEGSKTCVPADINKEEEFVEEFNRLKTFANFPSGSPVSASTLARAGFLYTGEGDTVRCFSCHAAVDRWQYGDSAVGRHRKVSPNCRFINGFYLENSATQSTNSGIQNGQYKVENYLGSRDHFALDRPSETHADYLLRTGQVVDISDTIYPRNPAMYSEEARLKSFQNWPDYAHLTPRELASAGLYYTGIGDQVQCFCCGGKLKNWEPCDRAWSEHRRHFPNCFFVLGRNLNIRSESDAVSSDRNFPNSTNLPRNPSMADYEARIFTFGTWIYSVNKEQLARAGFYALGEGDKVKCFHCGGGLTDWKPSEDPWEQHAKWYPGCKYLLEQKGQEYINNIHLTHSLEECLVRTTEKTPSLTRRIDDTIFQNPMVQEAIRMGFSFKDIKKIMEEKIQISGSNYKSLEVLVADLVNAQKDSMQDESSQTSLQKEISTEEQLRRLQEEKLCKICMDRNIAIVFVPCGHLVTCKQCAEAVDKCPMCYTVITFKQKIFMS

[11] = test system: XIP peptide (Xip251-270) binding; assay: small-molecule binders of XIP peptide, primary screen, biochemical, small-molecule microarray, fluorescence 635/667 nm, 0.1 µg/mL protein (AID 1182); details: fluorescent protein binding, 635 nm, higher = more signal, called active from +8 up or from −8 down
[12] = test system: XIP peptide (Xip251-270); assay: small-molecule binders of XIP peptide, primary screen, biochemical, small-molecule microarray, fluorescence 635/667 nm, 0.5 µg/mL protein (AID 1183); details: small-molecule microarray binding, fluorescence 635 nm; higher = more signal
[13] = Plasmodium falciparum growth inhibition, primary screen, strain 3D7, DAPI fluorescence, 100 nL (AID 1184);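 note: parasites grown inside human red blood cells in medium with human serum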; details: P. falciparum 3D7 growth, 3 d, higher = more signal
[14] = molecular target: Homeobox protein Hox-A13 (Mus musculus) (UniProt Q62424); assay: inhibitors of HoxA13-DNA binding, primary screen, biochemical, fluorescence polarization, labeled oligonucleotide (AID 1185); details: 15 min, higher = more signal, called active from +8 up or from −8 down
Sequence of Homeobox protein Hox-A13 (Mus musculus) (Q62424 whole entry, looked up): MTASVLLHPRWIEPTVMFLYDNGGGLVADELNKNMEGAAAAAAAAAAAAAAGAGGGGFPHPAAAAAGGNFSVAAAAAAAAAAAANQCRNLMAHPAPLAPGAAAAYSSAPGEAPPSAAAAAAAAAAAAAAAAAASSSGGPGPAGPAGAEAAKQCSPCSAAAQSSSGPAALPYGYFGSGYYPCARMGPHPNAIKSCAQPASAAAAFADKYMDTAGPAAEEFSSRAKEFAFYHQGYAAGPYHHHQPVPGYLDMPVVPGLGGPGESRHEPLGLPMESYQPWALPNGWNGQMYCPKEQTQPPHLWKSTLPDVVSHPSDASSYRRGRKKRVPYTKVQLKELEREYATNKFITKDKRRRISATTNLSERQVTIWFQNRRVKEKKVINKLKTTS

[15] = inhibitors of hydroxyurea-induced Chk1 phosphorylation, primary screen, imaging, HeLa, phospho-Chk1 antibody, percent positive cells (AID 1186); details: hydroxyurea-induced phospho-Chk1 immunofluorescence imaging, higher = more signal
[16] = inhibitors of hydroxyurea-induced Chk1 phosphorylation, primary screen, imaging, HeLa, phospho-Chk1 nuclear intensity (AID 1187); details: hydroxyurea-induced phospho-Chk1 immunofluorescence imaging, higher = more signal

Compound | z-score [1] | z-score [2] | z-score [3] | composite z-score [4] | z-score [5] | z-score [6] | z-score [7] | z-score [8] | z-score [9] | composite z-score [10] | composite z-score [11] | composite z-score [12] | z-score [13] | z-score [14] | z-score [15] | z-score [16]
COC(=O)[C@@]1(Cc2ccc(F)cc2)[C@H]2c3cc(C(=O)N(C)C)n(Cc4nc5ccccc5[nH]4)c3C[C@H]2CN1C(=O)c1ccccc1 | 0.455 | 0.681 (inactive) | -0.534 (inactive) | 0.0187 (inactive) | 0.315 (inactive) | 0.22 (inactive) | -0.0051 (inactive) | 0.12 (inactive) | -0.187 | 0.338 | 0.642 (inactive) | 0.817 | -0.593 | -3.68 (inactive) | -0.11 (inactive) | -0.0626 (inactive)
C=CCC(OC(C)=O)[C@@H]1[C@@H](N(Cc2cccc3ccccc23)C(=O)c2ccc(-c3ccccc3)cc2)c2cc(OCCCO)ccc2N1C(=O)Cc1ccc(OC)cc1 (stereo partly drawn) | 1.07 | -0.912 (inactive) | 1.6 (inactive) | -0.606 (inactive) | -0.513 (inactive) | -1.2 (inactive) | 0.738 (inactive) | 0.718 (inactive) | 1.45 | -0.0076 | -0.162 (inactive) | 0.637 | -1.17 | -1.15 (inactive) | -0.302 (inactive) | -0.0837 (inactive)
COc1ccc(NN2C(C(O)c3ccc([N+](=O)[O-])cc3)C=CC3C(=O)N(C4CCCCC4)C(=O)C32)cc1 (stereo not drawn) | 0.755 | 0.136 (inactive) | 0.0225 (inactive) | -0.238 (inactive) | 0.67 (inactive) | 0.388 (inactive) | -0.637 (inactive) | 0.523 (inactive) | 0.907 | 0.209 | -0.025 (inactive) | -0.0788 | -0.0215 | -3.73 (inactive) | -0.414 (inactive) | -0.331 (inactive)
O=C1NC(=O)C2C1C=CC(C(O)c1cccc3ccccc13)N2Nc1ccccn1 (stereo not drawn) | -0.692 | 0.268 (inactive) | -1.74 (inactive) | 0.305 (inactive) | 0.226 (inactive) | 0.798 (inactive) | -0.334 (inactive) | 0.638 (inactive) | -0.94 | 0.276 | -0.219 (inactive) | 0.395 | 0.181 | -1.71 (inactive) | -0.146 (inactive) | -0.382 (inactive)
C=CCC(OC(C)=O)[C@@H]1[C@@H](N(Cc2ccc(-c3ccccc3)cc2)C(=O)Cc2ccc(F)cc2)c2cc(OCCCO)ccc2N1C(=O)c1ccc(-c2ccccc2)cc1 (stereo partly drawn) | 1.27 | -1.65 (inactive) | 1.4 (inactive) | -1.46 (inactive) | -0.124 (inactive) | -1.34 (inactive) | 0.904 (inactive) | 1.6 (inactive) | 1.48 | -0.296 | -0.142 (inactive) | 0.166 | -1.9 | -0.778 (inactive) | -0.517 (inactive) | -0.285 (inactive)
C=CC[C@@]1(C(=O)N(C)C)N=C(c2ccc(OCCCO)cc2)O[C@@H]1c1ccccc1N=[N+]=[N-] | -0.614 | 0.093 (inactive) | -2.82 (inactive) | -0.007 (inactive) | 0.314 (inactive) | 0.274 (inactive) | -0.112 (inactive) | 0.0912 (inactive) | -1.71 | 0.0794 | 0.158 (inactive) | 0.888 | -2.09 | -3.42 (inactive) | 0.0664 (inactive) | 0.157 (inactive)
C#CCN(CC=C(C)C)[C@H](CO)c1ccccc1 | 0.0941 | -8.3 (active) | 0.101 (inactive) | -2.54 (inactive) | -0.635 (inactive) | -0.0386 (inactive) | -0.997 (inactive) | -1.3 (inactive) | -0.544 | -0.165 | 0.102 (inactive) | -0.564 | -1.34 | -0.2 (inactive) | 0.557 (inactive) | 0.457 (inactive)
COc1ccc(COC2OC[C@]3(C)[C@H]4C5=C(CN3C(=O)OC(C)(C)C)[C@H](C)C(CO)C(CO)C5CC[C@@H]24)cc1 (stereo partly drawn) | -0.987 | 0.455 (inactive) | -2.38 (inactive) | -0.124 (inactive) | 1.03 (inactive) | 0.903 (inactive) | -0.806 (inactive) | -1.6 (inactive) | -1.19 | -0.02 | -0.188 (inactive) | 0.505 | -1.04 | -4.75 (inactive) | 0.721 (inactive) | 0.353 (inactive)
COC(=O)[C@@]1(Cc2ccc(OC)cc2)[C@H]2c3cc(C(=O)N4CCCC4)n(Cc4ccccc4)c3C[C@H]2CN1C(=O)c1ccccc1 | -2.62 | 1.04 (inactive) | -0.912 (inactive) | -0.264 (inactive) | 0.219 (inactive) | 0.479 (inactive) | -0.559 (inactive) | 0.0434 (inactive) | -3.16 | -0.065 | 0.738 (inactive) | 0.0127 | -1.5 | -3.78 (inactive) | 0.212 (inactive) | 0.07 (inactive)
COCCOC(=O)N1C(=O)[C@@]2(c3cc(C#CC4=CCCCC4)ccc31)[C@H](C(=O)Nc1nc3ccccc3s1)[C@H]1C(=O)O[C@H](c3ccccc3)[C@H](c3ccccc3)N1[C@@H]2c1ccccc1OCCO | 0.444 | 0.794 (inactive) | -0.386 (inactive) | 1.37 (inactive) | 1.16 (inactive) | 1.99 (inactive) | -0.653 (inactive) | -0.883 (inactive) | -0.575 | -0.05 | 0.494 (inactive) | 0.698 | -2.04 | 1.67 (inactive) | -0.169 (inactive) | -0.114 (inactive)
COc1ccc([Si](C)(C)[C@H]2[C@H](CC(=O)N3Cc4ccccc4C[C@H]3CO)O[C@@]3(C(=O)N(Cc4ccc(N5CCC5=O)cc4)c4ccccc43)[C@@H]2C)cc1 | 0.194 | -0.535 (inactive) | -1.56 (inactive) | -3.08 (inactive) | 0.201 (inactive) | 1.83 (inactive) | -0.0476 (inactive) | -0.421 (inactive) | -1.26 | 0.216 | 0.0316 (inactive) | 0.817 | -1.95 | -3.83 (inactive) | -0.176 (inactive) | -0.0862 (inactive)
C=C/C=C/[C@H]1C(=C)CN([C@@H](Cc2ccccc2)C(=O)OC)[C@@H]1[C@H](O)Cc1ccccc1 | 0.28 | -1.91 (inactive) | 0.883 (inactive) | -1.09 (inactive) | 0.531 (inactive) | -0.609 (inactive) | 0.701 (inactive) | 0.595 (inactive) | 0.73 | 0.643 | -0.245 (inactive) | 0.497 | -1.2 | -1.43 (inactive) | -0.0246 (inactive) | -0.368 (inactive)
CC(C)(C)OC(=O)CC[C@@]1(C(=O)NCC(O)CO)N=C(c2ccc(OCCCO)cc2)O[C@@H]1c1ccccc1N=[N+]=[N-] (stereo partly drawn) | 0.486 | -0.69 (inactive) | -1.26 (inactive) | 0.536 (inactive) | -0.127 (inactive) | 0.151 (inactive) | 0.4 (inactive) | 1.65 (inactive) | 0.576 | 0.201 | 1.01 (inactive) | 0.795 | -1.86 | -4.43 (inactive) | -0.436 (inactive) | -0.65 (inactive)
CN(C)C(=O)[C@]1(Cc2ccccc2N=[N+]=[N-])N=C(c2ccc(OCCCO)cc2)O[C@@H]1c1ccccc1 | 0.0707 | -1.87 (inactive) | -0.597 (inactive) | 0.209 (inactive) | -1.49 (inactive) | 0.504 (inactive) | 0.651 (inactive) | 1.15 (inactive) | 0.0542 | -0.141 | 1.03 (inactive) | 0.383 | -2.02 | -6.21 (inactive) | -0.879 (inactive) | -1.26 (inactive)
COCCOC(=O)N1C(=O)[C@@]2(c3cc(C#CCCO)ccc31)[C@H](C(=O)N1CCc3cc(OC)c(OC)cc3C1)[C@H]1C(=O)O[C@H](c3ccccc3)[C@H](c3ccccc3)N1[C@@H]2c1ccc(O)cc1 | 0.0444 | -0.253 (inactive) | -0.419 (inactive) | -0.268 (inactive) | 0.875 (inactive) | 2.12 (inactive) | 0.316 (inactive) | 0.884 (inactive) | -0.368 | -0.0812 | 1.55 (inactive) | 0.798 | -0.439 | -2.01 (inactive) | -0.463 (inactive) | -0.656 (inactive)
COc1ccc([Si](C)(C)[C@@H]2[C@@H](CCO)O[C@]3(C(=O)N(Cc4ccc(N5C(=O)COc6ccccc65)cc4)c4ccccc43)[C@H]2C)cc1 | -1.59 | 1.54 (inactive) | -2.01 (inactive) | -0.0524 (inactive) | 2.5 (inactive) | 4.73 (inactive) | -0.238 (inactive) | -0.639 (inactive) | -3.64 | -0.0559 | 0.906 (inactive) | 0.811 | -2.81 | -2.08 (inactive) | -0.591 (inactive) | -1.55 (inactive)
COC(=O)[C@@]1(Cc2ccc(OC)cc2)[C@H]2c3cc(C(=O)N(C)C)n(CCN4CNCC4=O)c3C[C@H]2CN1C(=O)c1ccccc1 | 0.642 | 0.124 (inactive) | 0.622 (inactive) | -0.72 (inactive) | 0.371 (inactive) | -0.188 (inactive) | 0.479 (inactive) | -0.318 (inactive) | 0.777 | 0.597 | 0.384 (inactive) | -0.144 | -1.23 | -4.73 (inactive) | -0.648 (inactive) | -0.397 (inactive)
O=C(NCc1ccccc1)[C@@]1(CCS(=O)(=O)c2ccccc2)N=C(c2ccc(OCCCO)cc2)O[C@H]1c1ccccc1 | 1.36 | 1.01 (inactive) | -0.705 (inactive) | 1.05 (inactive) | -0.0304 (inactive) | 1.46 (inactive) | 0.714 (inactive) | 1.62 (inactive) | 0.448 | 0.202 | 0.429 (inactive) | 0.565 | -2.05 | -1.15 (inactive) | -0.751 (inactive) | -0.64 (inactive)
